Measurements published in PubChem BioAssay AID602274 (Sanford-Burnham Center for Chemical Genomics, 2012).
The campaign covered roughly 360,000 compounds. About 160 (0.044%) were called active. The sample holds actives, similar compounds and a random draw of the others, so the mix is not that of the screen. Unmarked numbers belong to inactive results. Rule as the data show it: active = survival enhancement above about 18%; inactive = the rest.

Assay: compounds raising survival of dissociated human iPSCs – cell-based, ATPlite luminescence, primary screen (AID 602274);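 also: cells exposed to compounds for 16 hours before the ATP read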
Conditions: hiPSC single-cell survival, at 20 µM, hits give high values, 100% = ROCK inhibitor wells, 0% = DMSO

Structure (SMILES) | survival enhancement
O=S(=O)(/N=C(/Nc1ccccc1)c1ccccc1)c1cccs1 | 4%
CCc1nc2ccc(C(=O)N3CCN(S(=O)(=O)CC)CC3)cn2c1N(C=O)CCC(C)C | 0.9%
CCOC(=O)c1c(C)[nH]c(C(=O)NCCN2CCOCC2)c1C | -0.1%
COc1ccc2c(c1)c(=O)c(C(=O)c1ccc(Cl)cc1)cn2CC(=O)Nc1ccc(F)cc1 | 35.8% (active)
C=CCc1cccc2cc(C(=O)NC3CCCC3)c(=O)oc12 | 0.2%
COc1ccccc1CCNC(=O)c1cnccn1 | 0.7%
O=C(CCc1[nH]c2ccccc2c1Sc1ccccc1)N(CCO)CCO | -1%
COC(=O)[C@@H]1C[C@H]2CC[C@H](O)C[C@H]2N1Cc1ccc(N2CCN(C)CC2)cc1 | -2.9%
CCOc1cc(/C=C/C(=O)OCC(=O)NCCN2C(=O)CSC2=O)ccc1OCC(C)C | 3%
CN(C)c1ccnc(Oc2ccc(F)cc2)c1C#N | 1.8%
CC(=NCc1ccc2c(c1)OCO2)C1=C(O)c2ccccc2C1=O | 2.2%
COc1ccccc1NC(=O)N1CCCC1C(=O)NCc1cccs1 (configuration not stated) | -0.5%
CCC1CCCCN1CCNS(=O)(=O)c1ccc2c(c1)CCN2C(C)=O (configuration not stated) | -1.5%
CNC(=O)c1nnc(Cc2ccc(Cl)cc2)o1 | 0.3%
O=C(OCCN1C(=O)c2ccccc2C1=O)[C@@H]1CC(O)CN1S(=O)(=O)c1ccccc1[N+](=O)[O-] (some centres not stated) | -1.2%
CCCNc1c(N)c(=O)c1=O | -0.6%
O=C(Nc1ccc(N2CCOCC2)nc1)c1c(F)cccc1F | -0.6%
CC(=O)Nc1ccccc1C(=O)C(=O)Nc1ccc(F)cc1 | 3.3%
Cc1ccc(Nc2c(O)nc[nH]c2=O)cc1C | 0.4%
COCCNC(=S)c1ccc(OC)cc1 | 5.9%
CC(=O)c1ccccc1NC(=O)COC(=O)C1COc2ccccc2O1 (configuration not stated) | -0.2%
CN(C)C(=O)CCc1ccc2c3c([nH]c2c1)[C@]1(C)[C@@H](C(=O)N2CCCCC2)C[C@H](CC(=O)NCCC2=CCCCC2)C(=O)N1CC3 | 1%
Cc1nc2ccc(N)nc2nc1C | -2%
CCOc1ccc(OCC)c(NC(=O)C(NS(=O)(=O)c2ccc3c(c2)oc(=O)n3C)C(C)C)c1 (configuration not stated) | -3.4%
CC(C)C(C)(C#N)NC(=O)CSc1nc2scc(-c3ccccc3)c2c(=O)[nH]1 (configuration not stated) | -0.3%

Structure (SMILES) | survival enhancement
O=C(NCC(c1ccco1)N1CCc2ccccc2C1)c1ccccc1Cl (configuration not stated) | -0.3%
Cc1nc(C(F)(F)F)ccc1C(=O)N1CCC1(C)C(=O)NS(=O)(=O)c1ccc(F)cc1F (configuration not stated) | -1.2%
O=C1CC2(CCCC2)C(=O)N1CN1CCN(S(=O)(=O)c2ccc(F)cc2F)CC1 | -0.8%
Cc1nc(CNS(=O)(=O)c2ccc(Oc3ccccc3)cc2)cs1 | -0.6%
CCC(=O)c1ccc(OCC(O)CN2C(=O)NC(C)(C)C2=O)cc1 (configuration not stated) | 0.2%
CCN1C[C@@H]2[C@@H]3C(=O)N(C)C(=O)[C@@H]3[C@](C)(C1=O)N2C(=O)c1ccccc1 | -1.3%
Cc1ccc(S(=O)(=O)N2CCN(C(=O)COC(=O)/C=C/c3cccc(Cl)c3)CC2)c(C)c1 | -0.9%
COC(=O)c1ccc(NC(=S)Nc2cccc(C)n2)cc1 | 0.3%
COC(=O)c1ccc2nc(C3CCCCC3)c(Cc3cccc(F)c3)n2c1 | -0.3%
CCC(Cc1ccccc1)NC(=O)C1CCCCC1 (configuration not stated) | -0.3%
COC(=O)C1=C(C)N(C)C(=S)NC1c1cc(OC)ccc1OC (configuration not stated) | -1.1%
COC(=O)C1=C(Nc2ccc(C)cc2)C=C(C)C(C(=O)OC)C1c1ccc(F)cc1 (configuration not stated) | -0.6%
CC1CCN(C(=O)/C(=C\c2ccccc2F)NC(=O)c2ccccc2)CC1 | -0.6%
C[C@H]1CN([C@@H](C)CO)C(=O)c2cc(Br)cnc2O[C@H]1CN(C)S(=O)(=O)c1cccs1 | 3.8%
COc1ccc(OC)c(CCNC(=O)CCn2ccc3cc(S(=O)(=O)N4CCCC4)ccc32)c1 | -0.3%
COc1ccc(-c2cc(C(F)(F)F)n3nc(C(=O)N4CCOCC4)c(Cl)c3n2)cc1 | 3.2%
COc1cccc(CNC(=O)CN2C(=O)NC(Cc3ccccc3)(c3ccccc3)C2=O)c1 (configuration not stated) | -1.1%
COc1ccc(NC(=O)CC2C(=O)NC3CCCCC3N2C(=O)c2ccc(F)cc2)cc1 (configuration not stated) | -0.2%
CCCCN(CCCC)C(=O)CCS(=O)(=O)c1ccc2c(c1)n(C)c(=O)c(=O)n2C | 2.7%
CC1CCCCC1NC(=O)CCS(=O)(=O)c1cccc2nonc12 (configuration not stated) | 1.2%
Cc1ccccc1N1CCN(Cc2nc(Cc3ccccc3F)no2)CC1 | -0.1%
C[C@@H]1ON(C)[C@H]2C[C@H]3c4cc(N5CCN(C)CC5)ccc4CCN3C(=O)[C@@H]12 | -2.2%
O=C(O)c1ccc([N+](=O)[O-])cc1Sc1ccsc1 | 6.3%
CCCS(=O)(=O)Nc1c(C(=O)O)[nH]c2ccccc12 | 0.3%
COCc1cc(C)nc2sc3c(=O)n(-c4cccc5ccccc45)nnc3c12 | 4.5%

Structure (SMILES) | survival enhancement
COC(=O)CCSc1nccn1Cc1ccccc1 | 0.7%
C[n+]1ccccc1C1CCCC/C1=N\Nc1ccc([N+](=O)[O-])cc1[N+](=O)[O-] (configuration not stated) | -1.7%
CN(C)S(=O)(=O)c1ccc(N2CCCC2)c(C(=O)Nc2ccc(Br)cc2F)c1 | -0.6%
COC(=O)CCSc1cc([N+](=O)[O-])cc2c1c(C1OCCS1)nn2-c1ccccc1 (configuration not stated) | 19.1% (active)
COc1ccc(S(=O)(=O)N(CCCN2CCCC2=O)Cc2cc3c(C)ccc(C)c3[nH]c2=O)cc1 | -2.2%
O=C(Nc1ccccc1N1CCCC1)c1ccc(F)c(S(=O)(=O)N2CCOCC2)c1 | -0.3%
CC(C)CN(CC(C)C)CC(O)CN(c1ccccc1)S(=O)(=O)c1ccccc1[N+](=O)[O-] (configuration not stated) | -0.3%
CC1(C(=O)NCCc2c[nH]c3ccccc23)C=CC2(CCCCC2)N1C(=O)c1ccccc1 (configuration not stated) | -0.6%
O=C(Nc1cccc2cccnc12)c1ccc2sc([C@H]3C[C@H](O)[C@@H](CO)O3)nc2c1 | -1.8%
Cc1nc2ccccc2nc(=O)c1NNc1ccc([N+](=O)[O-])cc1 | -1.5%
Cc1cccc(-n2c(SCC(N)=O)nc3c(c2=O)C2(CCCCC2)Cc2ccccc2-3)c1 | -2.5%
CC(=O)OCCN(CCCn1c(-c2ccncc2)nc2ccccc21)c1nc(-c2ccc(C)cc2)cs1 | 0.8%
O=C(NCc1ccccc1)C1=C[C@@H](c2ccccc2)C[C@@H](OCCCCO)O1 | -2.5%
CN(C)N(C)C(=O)C(O)(c1ccccc1)c1ccccc1 | -0.9%
O=C(Nc1nc(-c2ccncc2)cs1)C1COc2ccccc2O1 (configuration not stated) | 103% (active)
COc1cccc(CNC(=O)CCN2C(=S)NC(C)(C)CC2C)c1 (configuration not stated) | -0.7%
N#C/C(=C/c1cccc([N+](=O)[O-])c1)c1nnc2n1CCCCC2 | 32.2% (active)
Cc1ccccc1C(OCCN(C)C)C1CCCCC1 (configuration not stated) | -3.9%
CC(/C=C/c1ccco1)=N/NC(=O)C1COc2ccccc2O1 (configuration not stated) | -0.2%
CC(C)CC(CC(C)C)=NNC(=O)c1ccc(CSc2nncn2C)cc1 | 2.3%
C=Cc1ccc(C(=O)N2CCCC(CCC(=O)N3CCN(c4ccccn4)CC3)C2)cc1 (configuration not stated) | -0.4%
CC1(C)CC(N(Cc2ccccc2)C(=O)Cc2ccccc2)CCO1 (configuration not stated) | -0.5%
COC(=O)C1NN=C(C(=O)c2ccc(Br)cc2)C1c1cccc(Br)c1 (configuration not stated) | 2.6%
CC1CCCC(NC(=O)COC(=O)c2ccccc2C(=O)N(C)C2CCCCC2)C1C (configuration not stated) | 0.8%
C=CCOc1ccc(C2/C(=C(\O)c3c(C)[nH]c(C(=O)OC)c3C)C(=O)C(=O)N2CCN(C)C)cc1 (configuration not stated) | 3.5%

Structure (SMILES) | survival enhancement
N#C/C(=C(\O)C(F)(F)F)c1nnc2n1CCCCC2 | 2%
Cc1ccc2c(c1)nnc1nnc(SCC(=O)O)n12 | -0.2%
CC(C)(C)NC(=O)Cn1nnc(-c2ccccc2Cl)n1 | 1%
CCOc1ncccc1C(=O)Nc1ccc2c(c1)OCCO2 | 0.1%
O=C(NN=Cc1ccccc1O)C(=O)NN=Cc1ccccc1O | -1.8%
O=C(Nc1ccc(OC(F)(F)F)cc1)c1ccc2c(c1)no[n+]2[O-] | -0.6%
O=C(Nc1cccnc1)c1ccc(Cl)cc1[N+](=O)[O-] | -1.2%
O=C(NCc1cccnc1)c1cc(C2CCCN(C(=O)C3CCCCC3)C2)on1 (configuration not stated) | 0.4%
N#C/C(=C(\O)CCl)c1nnc2n1CCCCC2 | 2.8%
Cc1ccc(C(=O)N/C(=C\c2ccco2)C(=O)NC2CCS(=O)(=O)C2)cc1 (configuration not stated) | -0.5%
CN1CCN(C(=O)c2cnn(-c3ccccc3)c2NC(=O)c2ccc([N+](=O)[O-])cc2)CC1 | 0.5%
CNC(=O)NC(=O)C(OC(=O)c1cccc(S(=O)(=O)N2CCCCC2)c1)c1ccccc1 (configuration not stated) | 0.1%
O=C(COC(=O)Cn1cnc2ccccc2c1=O)NCC12CC3CC(CC(C3)C1)C2 | -0.2%
COc1ccc2c(c1)cc1n2CCN=C1NN | 3%
CCN(CC)c1ccc(C(=O)c2cnc(/N=C/N(C)C)s2)cc1 | -0.3%
COC(=O)C1=C(C)N(C)C(C)=C(C(=O)OC)C1c1cccc(Br)c1 | 19.8% (active)
CN1CCN(C(=O)c2ccc(-c3cc4nc(NCc5cccnc5)n(C)c(=O)c4s3)cc2)CC1 | -0.7%
COC(=O)c1ccc(CN2CCCC(C(=O)Nc3cccc(-n4cnnn4)c3)C2)cc1 (configuration not stated) | 0.6%
C[C@H](CO)N1C[C@H](C)[C@@H](CN(C)C(=O)C2CCCCC2)OCc2cnnn2CCCC1=O | 5.1%
CCN(CC)S(=O)(=O)c1ccc(N2CCCC2)c(NS(=O)(=O)c2cccs2)c1 | 0.5%
O=C(c1cccs1)N1C[C@H](n2cc(C3CC3)nn2)[C@@H](O)C[C@@H]1c1ccccc1 | -0.3%
C=CC(COCc1ccccc1)N(CC(=O)OC)S(=O)(=O)c1cc(Br)ccc1OC (configuration not stated) | -0.4%
